# Data: the supplement of paper PMC4466140
# Tests used:
# Experiment in all cases: SPOT peptide array binding signal intensity (averaged, normalized) (arbitrary units (background-subtracted, floor 0; scale differs between SH3 domains)); higher = stronger binding of the SH3 domain to the peptide
# [1] = biological target: AgAbp1
# Outline: (§1)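 Spot intensities were captured after detection with anti-GST antibody, an HRP-linked anti-mouse secondary and luminol, and quantified with Genespotter. The probes were GST-fused SH3 domains from four yeast species, produced in E. coli BL21(DE3), purified on glutathione Sepharose and incubated at 10 μg/ml overnight at 4°C on cellulose-bound synthetic 15-mer peptides with cysteines replaced by serines. Binding signal is the normalized, background-subtracted spot intensity averaged over replicates, and its arbitrary units differ between domains.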
# [2] = biological target: AgBbc1
# Outline: as §1
# [3] = biological target: AgBem1-D1
# Outline: as §1
# [4] = biological target: AgBzz1-D1
# Outline: as §1
# [5] = biological target: AgBzz1-D2
# Outline: as §1
# [6] = biological target: AgCyk3
# Outline: as §1
# [7] = biological target: AgFus1
# Outline: as §1
# [8] = biological target: AgHof1
# Outline: as §1
# [9] = biological target: AgHse1
# Outline: as §1
# [10] = biological target: AgLsb1
# Outline: as §1
# [11] = biological target: AgLsb4
# Outline: as §1
# [12] = biological target: AgMyo5
# Outline: as §1
# [13] = biological target: AgNbp2
# Outline: as §1
# [14] = biological target: AgRvs167
# Outline: as §1
# [15] = biological target: AgSho1
# Outline: as §1
# [16] = biological target: AgSla1-D1-D2
# Outline: as §1
# [17] = biological target: AgSla1-D3
# Outline: as §1
# [18] = biological target: CaAbp1-D1
# Outline: as §1
# [19] = biological target: CaAbp1-D2
# Outline: as §1
# [20] = biological target: CaBbc1
# Outline: as §1
# [21] = biological target: CaBem1-D1
# Outline: as §1
# [22] = biological target: CaBzz1-D1
# Outline: as §1
# [23] = biological target: CaBzz1-D2
# Outline: as §1
# [24] = biological target: CaCyk3
# Outline: as §1
# [25] = biological target: CaFus1
# Outline: as §1
# [26] = biological target: CaHof1
# Outline: as §1
# [27] = biological target: CaHse1
# Outline: as §1
# [28] = biological target: CaLsb1
# Outline: as §1
# [29] = biological target: CaLsb4
# Outline: as §1
# [30] = biological target: CaMyo5
# Outline: as §1
# [31] = biological target: CaNbp2
# Outline: as §1
# [32] = biological target: CaRvs167
# Outline: as §1
# [33] = biological target: CaRvs167-3
# Outline: as §1
# [34] = biological target: CaSho1
# Outline: as §1
# [35] = biological target: CaSla1-D1-D2
# Outline: as §1
# [36] = biological target: CaSla1-D3
# Outline: as §1
# [37] = biological target: ScAbp1
# Outline: as §1
# [38] = biological target: ScBbc1
# Outline: as §1
# [39] = biological target: ScBem1-D1
# Outline: as §1
# [40] = biological target: ScBzz1-D1
# Outline: as §1
# [41] = biological target: ScBzz1-D2
# Outline: as §1
# [42] = biological target: ScCyk3
# Outline: as §1
# [43] = biological target: ScFus1
# Outline: as §1
# [44] = biological target: ScHof1
# Outline: as §1
# [45] = biological target: ScHse1
# Outline: as §1
# [46] = biological target: ScLsb1
# Outline: as §1
# [47] = biological target: ScLsb2
# Outline: as §1
# [48] = biological target: ScLsb3
# Outline: as §1
# [49] = biological target: ScLsb4
# Outline: as §1
# [50] = biological target: ScMyo3
# Outline: as §1
# [51] = biological target: ScMyo5
# Outline: as §1
# [52] = biological target: ScNbp2
# Outline: as §1
# [53] = biological target: ScPex13
# Outline: as §1
# [54] = biological target: ScRvs167
# Outline: as §1
# [55] = biological target: ScSho1
# Outline: as §1
# [56] = biological target: ScSla1-D1-D2
# Outline: as §1
# [57] = biological target: ScSla1-D3
# Outline: as §1
# [58] = biological target: SpAbp1-D1
# Outline: as §1
# [59] = biological target: SpBbc1
# Outline: as §1
# [60] = biological target: SpBzz1-D1
# Outline: as §1
# [61] = biological target: SpBzz1-D2
# Outline: as §1
# [62] = biological target: SpCyk3
# Outline: as §1
# [63] = biological target: SpHof1
# Outline: as §1
# [64] = biological target: SpHof1-2
# Outline: as §1
# [65] = biological target: SpHof1-3
# Outline: as §1
# [66] = biological target: SpHse1
# Outline: as §1
# [67] = biological target: SpLsb1
# Outline: as §1
# [68] = biological target: SpLsb4
# Outline: as §1
# [69] = biological target: SpMyo1
# Outline: as §1
# [70] = biological target: SpNbp2
# Outline: as §1
# [71] = biological target: SpPex13
# Outline: as §1
# [72] = biological target: SpRvs167
# Outline: as §1
# [73] = biological target: SpSla1-D1-D2
# Outline: as §1
# [74] = biological target: SpSla1-D3
# Outline: as §1
binder,measurement,setting,value
ALFRLSFFFPLDPAY,SPOT peptide array binding signal intensity,[1],90.5
same,SPOT peptide array binding signal intensity,[2],59.5
same,SPOT peptide array binding signal intensity,[3],487
same,SPOT peptide array binding signal intensity,[4],204
same,SPOT peptide array binding signal intensity,[5],161
same,SPOT peptide array binding signal intensity,[6],40.5
same,SPOT peptide array binding signal intensity,[7],3740
same,SPOT peptide array binding signal intensity,[8],184
same,SPOT peptide array binding signal intensity,[9],2470
same,SPOT peptide array binding signal intensity,[10],66
same,SPOT peptide array binding signal intensity,[11],1960
same,SPOT peptide array binding signal intensity,[12],6.5
same,SPOT peptide array binding signal intensity,[13],796
same,SPOT peptide array binding signal intensity,[14],40.7
same,SPOT peptide array binding signal intensity,[15],2320
same,SPOT peptide array binding signal intensity,[16],150
same,SPOT peptide array binding signal intensity,[17],25.5
same,SPOT peptide array binding signal intensity,[18],494
same,SPOT peptide array binding signal intensity,[19],621
same,SPOT peptide array binding signal intensity,[20],162
same,SPOT peptide array binding signal intensity,[21],141
same,SPOT peptide array binding signal intensity,[22],574
same,SPOT peptide array binding signal intensity,[23],416
same,SPOT peptide array binding signal intensity,[24],68
same,SPOT peptide array binding signal intensity,[25],4730
same,SPOT peptide array binding signal intensity,[26],10
same,SPOT peptide array binding signal intensity,[27],985
same,SPOT peptide array binding signal intensity,[28],79.5
same,SPOT peptide array binding signal intensity,[29],278
same,SPOT peptide array binding signal intensity,[30],156
same,SPOT peptide array binding signal intensity,[31],1460
same,SPOT peptide array binding signal intensity,[32],578
same,SPOT peptide array binding signal intensity,[33],964
same,SPOT peptide array binding signal intensity,[34],2260
same,SPOT peptide array binding signal intensity,[35],131
same,SPOT peptide array binding signal intensity,[36],848
same,SPOT peptide array binding signal intensity,[37],81.5
same,SPOT peptide array binding signal intensity,[38],9.5
same,SPOT peptide array binding signal intensity,[39],110
same,SPOT peptide array binding signal intensity,[40],218
same,SPOT peptide array binding signal intensity,[41],531
same,SPOT peptide array binding signal intensity,[42],246
same,SPOT peptide array binding signal intensity,[43],3920
same,SPOT peptide array binding signal intensity,[44],2.5
same,SPOT peptide array binding signal intensity,[45],4160
same,SPOT peptide array binding signal intensity,[46],70.2
same,SPOT peptide array binding signal intensity,[47],24
same,SPOT peptide array binding signal intensity,[48],674
same,SPOT peptide array binding signal intensity,[49],104
same,SPOT peptide array binding signal intensity,[50],35
same,SPOT peptide array binding signal intensity,[51],62.8
same,SPOT peptide array binding signal intensity,[52],802
same,SPOT peptide array binding signal intensity,[53],116
same,SPOT peptide array binding signal intensity,[54],91.7
same,SPOT peptide array binding signal intensity,[55],2780
same,SPOT peptide array binding signal intensity,[56],120
same,SPOT peptide array binding signal intensity,[57],426
same,SPOT peptide array binding signal intensity,[58],303
same,SPOT peptide array binding signal intensity,[59],57.2
same,SPOT peptide array binding signal intensity,[60],838
MKRSRPSRSIPYTTP,SPOT peptide array binding signal intensity,[31],421
same,SPOT peptide array binding signal intensity,[32],18.3
same,SPOT peptide array binding signal intensity,[33],2
same,SPOT peptide array binding signal intensity,[34],250
same,SPOT peptide array binding signal intensity,[35],60
same,SPOT peptide array binding signal intensity,[36],14
same,SPOT peptide array binding signal intensity,[37],20
same,SPOT peptide array binding signal intensity,[38],18.8
same,SPOT peptide array binding signal intensity,[39],7
same,SPOT peptide array binding signal intensity,[40],27
same,SPOT peptide array binding signal intensity,[41],23
same,SPOT peptide array binding signal intensity,[42],37
same,SPOT peptide array binding signal intensity,[43],129
same,SPOT peptide array binding signal intensity,[44],0.5
same,SPOT peptide array binding signal intensity,[45],570
same,SPOT peptide array binding signal intensity,[46],10.2
same,SPOT peptide array binding signal intensity,[47],4
same,SPOT peptide array binding signal intensity,[48],320
same,SPOT peptide array binding signal intensity,[49],72
same,SPOT peptide array binding signal intensity,[50],10.5
same,SPOT peptide array binding signal intensity,[51],8
same,SPOT peptide array binding signal intensity,[52],620
same,SPOT peptide array binding signal intensity,[53],10
same,SPOT peptide array binding signal intensity,[54],19.8
same,SPOT peptide array binding signal intensity,[55],351
same,SPOT peptide array binding signal intensity,[56],126
same,SPOT peptide array binding signal intensity,[57],43.5
same,SPOT peptide array binding signal intensity,[58],507
same,SPOT peptide array binding signal intensity,[59],15.5
same,SPOT peptide array binding signal intensity,[60],239
same,SPOT peptide array binding signal intensity,[61],1.5
same,SPOT peptide array binding signal intensity,[62],14
same,SPOT peptide array binding signal intensity,[63],50.2
same,SPOT peptide array binding signal intensity,[64],30
same,SPOT peptide array binding signal intensity,[65],244
same,SPOT peptide array binding signal intensity,[66],177
same,SPOT peptide array binding signal intensity,[67],4.5
same,SPOT peptide array binding signal intensity,[68],580
same,SPOT peptide array binding signal intensity,[69],82.5
same,SPOT peptide array binding signal intensity,[70],224
same,SPOT peptide array binding signal intensity,[71],16
same,SPOT peptide array binding signal intensity,[72],10.8
same,SPOT peptide array binding signal intensity,[73],≤ 0
same,SPOT peptide array binding signal intensity,[74],7
